Test [1] in a line: cAMP Responsive Elements (CRE) small molecule antagonists, cell-based qHTS assay: qHTS cell viability counter screen (AID 2060913). Further: nearly all actives have a fitted effect of over 40% in size. An outline of the steps: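 Steps: cells plated and held 18 hrs at 37 C/5% CO2; compounds and NKH477 (0.25 uM final) added; 3 hrs incubation; reporter substrate read; CellTiter-Glo added to measure cytotoxicity by luminescence.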
A general note: In qHTS, concentration-response curves come from the screen itself.

Test [2] in a line: cAMP Responsive Elements (CRE) small molecule agonists, cell-based qHTS assay: qHTS cell viability counter screen (AID 2060914).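 Further: viability read after 3 h of compound exposure; nearly all actives have a fitted effect of over 50% in size.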 An outline of the steps:
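Cells are seeded and incubated 18 h, treated with compounds in DMSO for 3 h, read for the bla reporter, then given CellTiter-Glo; luminescence is measured after 30 min at room temperature.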

Drawing on PubChem BioAssay (Tox21), this text covers Potency for 17 compounds.

Records with an inconclusive call do not appear. Entries that show only a call come without a potency. Active and inactive are the calls of the source. The call rests on the fitted dose curve; in most records, active means well fitted cell-killing curve with a large enough effect in the repeat runs; inconclusive means weak or mixed curves, or effect the other way; inactive means flat fitted curve, though single readings scatter.

For the compound `CC(C)NCC(O)c1ccc(NS(C)(=O)=O)cc1` (centres undefined), the Potency result in test [1] and in test [2] was “inactive” in each case.
With `Clc1nc(C(Cl)(Cl)Cl)c(Cl)c(Cl)c1Cl`, the Potency result in test [1] and in test [2] was “inactive” in each case.
`C/C(=C1\CCOC(=O)S1)N(C=O)Cc1cnc(C)nc1N`: the Potency entry in test [1] and in test [2] was “inactive” throughout.
Take `CC1=C(C(=O)O)N2C(=O)[C@@H](NC(=O)[C@H](N)c3ccc(O)cc3)[C@H]2SC1`: the Potency result in test [1] and in test [2] was “inactive” in each case.
For the compound `Nc1ccc(Nc2ccccc2)cc1`, the Potency result in test [1] and in test [2] was “inactive” throughout.
As to `C[C@]12CC[C@@H]3c4ccc(O)cc4CC[C@H]3[C@@H]1CC[C@@H]2O`, the Potency result in test [1] and in test [2] was “inactive” throughout.
With `O=C1OC2(c3cc(Br)c(O)c(Br)c3Oc3c2cc(Br)c(O)c3Br)c2c(Cl)c(Cl)c(Cl)c(Cl)c21`, the Potency entry in test [1] and in test [2] was “inactive” in each case.
As to `CC(=O)N[C@@H](CCC(N)=O)C(=O)O`, the Potency result in test [1] and in test [2] was “inactive” each time.
`O=S1(=O)N=C(O)c2ccccc21`: the Potency result in test [1] and in test [2] was “inactive” throughout.
Regarding `Nc1nc(N)c2nc(-c3ccccc3)c(N)nc2n1`, the Potency result in test [1] and in test [2] was “inactive” throughout.
Regarding `CC(C)(C)c1cccc(O)c1`, the Potency result in test [1] and in test [2] was “inactive” in each case.
For `CCCCNc1cc(C(=O)O)cc(S(N)(=O)=O)c1Oc1ccccc1`, the Potency result in test [1] and in test [2] was “inactive” in each case.
As for `CCCCOC(=O)C(C)OC(=O)CCC` (centres undefined), the Potency entry in test [1] and in test [2] was “inactive” throughout.
`CC(C)CCCC(=O)O`: the Potency entry in test [1] and in test [2] was “inactive” throughout.
On to `O=C1NC2CCCCN2C12CCN(CCCN1c3ccccc3CCc3ccc(Cl)cc31)CC2` (centres undefined), for which the Potency result in test [1] and in test [2] was “inactive” in each case.
As to `Cc1ccccc1C#N`, the Potency entry in test [1] and in test [2] was “inactive” throughout.
For `Cc1ccc(OC(=O)CC(C)C)cc1`, the Potency result in test [1] and in test [2] was “inactive” throughout.
